Measurements from PubChem BioAssay (EPA / NIEHS).
The source made the active and inactive calls. The calls were made as follows: active = hit-call score of the fitted dose curve at least 0.9, where 1 is the maximum; inactive = score below 0.9.

Key:
Conditions in all cases: mRNA level, 48 h; actives raise or lower the signal
[1] = read-out: growth arrest and DNA damage 45 (GADD45G), GADD45G (gene 10912); test: LTEA_HepaRG_GADD45G: Life Technologies and Expression Analysis (LTEA) Assay for growth arrest and DNA damage 45 (GADD45G) using HepaRG (AID 2283499)
Method in brief: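 Human hepatic HepaRG line treated 48 h with chemicals (eight concentrations, half-log steps from 100 uM); transcript induction or repression of GADD45G scored by qRT-PCR versus DMSO vehicle.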

[2] = read-out: Glutamate-cysteine ligase regulatory (GCLM), GCLM (gene 2730); test: LTEA_HepaRG_GCLM: Life Technologies and Expression Analysis (LTEA) Assay for Glutamate-cysteine ligase regulatory (GCLM) using HepaRG (AID 2283500)
Method in brief: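 In this multiplexed HepaRG gene-expression assay, GCLM mRNA change after 48 h treatment (8 concentrations, max 100 uM) was scored against DMSO by bidirectional curve fitting.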

[3] = read-out: Glutathione S-transferase M3 (GSTM3), GSTM3 (gene 2947); test: LTEA_HepaRG_GSTM3: Life Technologies and Expression Analysis (LTEA) Assay for Glutathione S-transferase M3 (GSTM3) using HepaRG (AID 2283501)
Method in brief: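 Changes in GSTM3 expression, an oxidative-stress marker, were scored by bidirectional curve fitting against 0.5% DMSO vehicle. Human HepaRG cultures received chemicals for 48 h in duplicate, highest concentration 100 uM with half-log dilutions.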

[4] = read-out: Heat shock 70 kDa protein 1 (HSPA1A), gene 3303; test: LTEA_HepaRG_HSPA1A: Life Technologies and Expression Analysis (LTEA) Assay for Heat shock 70 kDa protein 1 (HSPA1A) using HepaRG (AID 2283502)
Method in brief: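 An oxidative-stress marker readout: HepaRG cells treated 48 h in duplicate with an eight-point series (highest 100 uM) had HSPA1A mRNA quantified by TaqMan qRT-PCR. Activity was fitted in both directions using 0.5% DMSO as baseline.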

[5] = read-out: Hypoxia-inducible factor 1-alpha (Homo sapiens) (UniProt Q16665); test: LTEA_HepaRG_HIF1A: Life Technologies and Expression Analysis (LTEA) Assay for Hypoxia-inducible factor 1 (HIF1A) Trancription factor using HepaRG (AID 2283503);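 also: HIF1A transcript by TaqMan qRT-PCR normalized to ACTB GAPDH and POLR2A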
Method in brief: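 Gain- or loss-of-signal HIF1A mRNA changes are fitted against a DMSO baseline. HepaRG cultures receive eight concentrations, highest 100 uM, for 48 h in serum-free induction medium with 0.5% DMSO.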

[6] = read-out: 3-Hydroxy-3-Methylglutaryl-CoA Synthase 2 (HMGCS2), HMGCS2 (gene 3158); test: LTEA_HepaRG_HMGCS2: Life Technologies and Expression Analysis (LTEA) Assay for 3-Hydroxy-3-Methylglutaryl-CoA Synthase 2 (HMGCS2) using HepaRG (AID 2283504)
Method in brief: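 Expression of HMGCS2 in human HepaRG liver cells is measured by qRT-PCR 48 h after dosing (highest 100 uM, half-log series, 0.5% DMSO). Values come from bidirectional concentration-response fitting with DMSO as baseline.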

[7] = read-out: HGF (gene 3082); test: LTEA_HepaRG_HGF: Life Technologies and Expression Analysis (LTEA) Assay for Hepatocyte Growth Facto (HGF) using HepaRG (AID 2283505)
Method in brief: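 Gain or loss of HGF mRNA in human HepaRG liver cells after 48 h chemical exposure; eight concentrations up to 100 uM with 0.5% DMSO vehicle, quantified by TaqMan qRT-PCR.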

[8] = read-out: Insulin Like Growth Factor 1 (IGF1), IGF1 (gene 3479); test: LTEA_HepaRG_IGF1: Life Technologies and Expression Analysis (LTEA) Assay for Insulin Like Growth Factor 1 (IGF1) using HepaRG (AID 2283506)
Method in brief: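 Endpoint: IGF1 mRNA change by qRT-PCR, housekeeping-normalized, fitted bidirectionally relative to 0.5% DMSO vehicle. Human HepaRG cells were treated 48 h in serum-free induction medium, eight half-log concentrations topping at 100 uM.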

[9] = read-out: Intercellular Adhesion Molecule 1 (ICAM1), ICAM1 (gene 3383); test: LTEA_HepaRG_ICAM1: Life Technologies and Expression Analysis (LTEA) Assay for Intercellular Adhesion Molecule 1 (ICAM1) using HepaRG (AID 2283507)
Method in brief: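 Gain or loss of transcript in HepaRG hepatic cells is quantified by qRT-PCR after 48 h chemical exposure (up to 100 uM, half-log steps), with DMSO as baseline.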

[10] = read-out: Insulin-like growth factor-binding protein 1 (IGFBP1), IGFBP1 (gene 3484); test: LTEA_HepaRG_IGFBP1: Life Technologies and Expression Analysis (LTEA) Assay for Insulin-like growth factor-binding protein 1 (IGFBP1) using HepaRG (AID 2283508)
Method in brief: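 mRNA induction or loss was quantified by qRT-PCR after 48 h chemical exposure of human HepaRG cells, with 0.5% DMSO as vehicle and baseline. Concentration-response over eight points up to 100 uM.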

[11] = read-out: Interleukin 6 (IL6), IL6 (gene 3569); test: LTEA_HepaRG_IL6: Life Technologies and Expression Analysis (LTEA) Assay for Interleukin 6 (IL6) using HepaRG (AID 2283509)
Method in brief: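 qRT-PCR read-out of IL6 transcript, normalized to three housekeeping genes, after 48 h chemical exposure of HepaRG cells; 8-point half-log series, top 100 uM, 0.5% DMSO vehicle. Bidirectional curve fitting against DMSO baseline.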

[12] = read-out: Interleukin 6 Receptor (IL6R), IL6R (gene 3570); test: LTEA_HepaRG_IL6R: Life Technologies and Expression Analysis (LTEA) Assay for Interleukin 6 Receptor (IL6R) using HepaRG (AID 2283510);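 as to AC50: differentiated human HepaRG liver cells in serum-free induction medium; TaqMan qRT-PCR signal normalized to ACTB GAPDH and POLR2A housekeeping genes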
Method in brief: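 In this HepaRG screen, test chemicals act on cells for 48 h at up to 100 uM (eight half-log points, duplicate wells). IL6R expression is quantified by qRT-PCR after normalization to ACTB, GAPDH and POLR2A, with DMSO as baseline.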

[13] = read-out: Potassium channel subfamily K member 1 (KCNK1), KCNK1 (gene 3775); test: LTEA_HepaRG_KCNK1: Life Technologies and Expression Analysis (LTEA) Assay for Potassium channel subfamily K member 1 (KCNK1) using HepaRG (AID 2283511)
Method in brief: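 HepaRG, 48 h exposure, 8-pt half-log series top 100 uM, 0.5% DMSO vehicle, duplicates. Readout: KCNK1 transcript by qRT-PCR (Fluidigm array), housekeeping-normalized; bidirectional curve fit relative to DMSO baseline.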

[14] = read-out: Keratin 19 (KRT19), KRT19 (gene 3880); test: LTEA_HepaRG_KRT19: Life Technologies and Expression Analysis (LTEA) Assay for Keratin 19 (KRT19) using HepaRG (AID 2283512)
Method in brief: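 Gene-expression endpoint in the human liver line HepaRG after 48 h exposure to up to 100 uM test chemical with 0.5% DMSO vehicle; KRT19 mRNA by qRT-PCR, analyzed bidirectionally versus DMSO.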

[15] = read-out: JUN Transcription Factor, JUN (gene 3725); test: LTEA_HepaRG_JUN: Life Technologies and Expression Analysis (LTEA) Assay for JUN Transcription Factor using HepaRG (AID 2283513)
Method in brief: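 Gene-expression endpoint: JUN mRNA (qRT-PCR, normalized to three reference genes) in HepaRG cultures treated 48 h with chemicals, duplicate wells, 100 uM maximum with half-log dilutions; bidirectional fitting relative to 0.5% DMSO.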

[16] = read-out: Lipase C (LIPC), LIPC (gene 3990); test: LTEA_HepaRG_LIPC: Life Technologies and Expression Analysis (LTEA) Assay for Lipase C (LIPC) using HepaRG (AID 2283514)
Method in brief: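 HepaRG, 48 h exposure, 8-pt half-log series from 100 uM in 0.5% DMSO, duplicates. Readout: LIPC mRNA by Fluidigm qRT-PCR, housekeeping-normalized (ACTB/GAPDH/POLR2A). Gain or loss fitted bidirectionally against DMSO baseline.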

[17] = read-out: Lipoprotein lipase (LPL), LPL (gene 4023); test: LTEA_HepaRG_LPL: Life Technologies and Expression Analysis (LTEA) Assay for Lipoprotein lipase (LPL) using HepaRG (AID 2283515)
Method in brief: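 HepaRG, 48 h exposure, 8-pt half-log dilutions from 100 uM, 0.5% DMSO vehicle, duplicates; qRT-PCR (Fluidigm array) of LPL mRNA vs housekeeping genes; bidirectional curve fit relative to DMSO baseline.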

[18] = read-out: MicroRNA 122 (MIR122), gene 406906; test: LTEA_HepaRG_MIR122: Life Technologies and Expression Analysis (LTEA) Assay for MicroRNA 122 (MIR122) using HepaRG (AID 2283516); also: the transcript read is the microRNA miR-122
Method in brief: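 Changes in transcript abundance, up or down relative to 0.5% DMSO vehicle, were scored after 48 h chemical treatment of HepaRG cells (maximum 100 uM). Quantification used TaqMan qRT-PCR normalized to housekeeping genes.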

[19] = read-out: matrix metalloproteinase-10 (MMP10), MMP10 (gene 4319); test: LTEA_HepaRG_MMP10: Life Technologies and Expression Analysis (LTEA) Assay for matrix metalloproteinase-10 (MMP10) using HepaRG (AID 2283517)
Method in brief: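 Transcript levels come from Fluidigm qRT-PCR normalized to three housekeeping genes, with curves fitted bidirectionally against 0.5% DMSO. Human HepaRG cells were dosed for 48 hours at concentrations up to 100 uM.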

Measured: AC50

Chain of Hypoxia-inducible factor 1-alpha (Homo sapiens) (Q16665 whole entry, looked up): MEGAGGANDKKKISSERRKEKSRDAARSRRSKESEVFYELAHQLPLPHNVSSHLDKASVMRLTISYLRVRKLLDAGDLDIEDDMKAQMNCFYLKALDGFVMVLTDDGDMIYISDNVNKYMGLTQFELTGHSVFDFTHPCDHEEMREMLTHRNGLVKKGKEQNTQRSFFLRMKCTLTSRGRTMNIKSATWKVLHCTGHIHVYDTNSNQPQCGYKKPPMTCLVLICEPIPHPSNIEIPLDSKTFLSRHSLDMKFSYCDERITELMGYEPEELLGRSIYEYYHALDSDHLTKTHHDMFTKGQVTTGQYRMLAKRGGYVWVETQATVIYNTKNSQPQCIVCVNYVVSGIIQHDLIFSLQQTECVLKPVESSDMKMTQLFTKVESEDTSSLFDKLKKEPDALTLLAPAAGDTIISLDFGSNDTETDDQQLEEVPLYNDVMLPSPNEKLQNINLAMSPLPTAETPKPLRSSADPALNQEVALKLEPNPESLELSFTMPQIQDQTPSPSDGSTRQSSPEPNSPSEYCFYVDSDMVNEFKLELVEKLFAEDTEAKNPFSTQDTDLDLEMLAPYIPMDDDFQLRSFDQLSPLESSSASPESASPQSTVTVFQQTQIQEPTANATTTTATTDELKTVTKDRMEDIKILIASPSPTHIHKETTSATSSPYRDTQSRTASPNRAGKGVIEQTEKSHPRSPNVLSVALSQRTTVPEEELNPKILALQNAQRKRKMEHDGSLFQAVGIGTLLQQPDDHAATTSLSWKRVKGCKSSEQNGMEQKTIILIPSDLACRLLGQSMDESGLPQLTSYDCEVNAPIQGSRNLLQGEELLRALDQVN

CSC(=O)c1cccc2nnsc12
inactive: all assays above

CC(C)(C)[C@@H](O)[C@@H](Cc1ccc(Cl)cc1)n1cncn1
active: [17] 16.5 µM
not listed: [4]
inactive: all other assays above

O=C(O)C1(C(=O)Nc2ccc(Cl)cc2Cl)CC1
active: [1] 90.1 µM | [5] 50 µM | [6] 81 µM | [16] 76.2 µM | [18] 50 µM
inactive: all other assays above

OB(O)O
inactive: all assays above

CCOC(=O)c1ccc(O)cc1
inactive: all assays above

CC(C)CCCCCCc1ccc(O)cc1
inactive: all assays above

CC(=O)[C@H]1CC[C@H]2[C@@H]3CCC4=CC(=O)CC[C@]4(C)[C@H]3CC[C@]12C
active: [1] 23 µM | [3] 93.1 µM | [4] 70.2 µM | [6] 29.2 µM | [7] 85.4 µM | [8] 32.4 µM | [9] 33.3 µM | [10] 27.4 µM | [11] 83.5 µM | [12] 50 µM | [13] 56.6 µM | [14] 50 µM | [15] 50 µM | [16] 34.6 µM | [18] 32.3 µM | [19] 61.9 µM
inactive: [2] | [17]

C#CCOC(=O)[C@@H](C)Oc1ccc(Oc2ncc(Cl)cc2F)cc1
active: [6] 11.7 µM
inactive: all other assays above

CC(=O)S[C@@H]1CC2=CC(=O)CC[C@]2(C)[C@H]2CC[C@@]3(C)[C@@H](CC[C@@]34CCC(=O)O4)[C@H]12
active: [1] 32.7 µM | [6] 65.7 µM | [8] 68.7 µM | [12] 63.3 µM | [16] 50 µM | [18] 67.5 µM | [19] 76.1 µM
inactive: all other assays above

COCCO
inactive: all assays above

C=CCOC(Cn1ccnc1)c1ccc(Cl)cc1Cl (stereo not drawn)
inactive: [2] | [3] | [4] | [7]
active: [1] 91.6 µM | [5] 79.6 µM | [6] 32.4 µM | [8] 18.3 µM | [9] 13.2 µM | [10] 30 µM | [11] 73.7 µM | [12] 12.7 µM | [13] 50 µM | [14] 12.3 µM | [15] 75.5 µM | [16] 33 µM | [17] 13.7 µM | [18] 20.5 µM | [19] 34.4 µM

S=C([S-])NCCNC(=S)[S-].[Mn+2]
inactive: [4] | [13] | [19]
active: [1] 4.33 µM | [2] 8.92 µM | [3] 1.88 µM | [5] 3.12 µM | [6] 5.04 µM | [7] 7.5 µM | [8] 5 µM | [9] 6.29 µM | [10] 0.194 µM | [11] 5.31 µM | [12] 3.93 µM | [14] 10 µM | [16] 7.28 µM | [17] 3.29 µM | [18] 2.03 µM

CCCN(CCC)c1c([N+](=O)[O-])cc(C(F)(F)F)c(N)c1[N+](=O)[O-]
active: [2] 28.6 µM | [4] 50 µM | [6] 33.3 µM | [8] 22.7 µM | [16] 50 µM
not listed: [18]
inactive: all other assays above
